# Source: PubChem BioAssay (NCI)
# About 79,000 compounds went through this panel and 15% of them were active in at least one assay; those are over-represented in the sample as a whole. A number with no mark means an inactive call. Activity calls are given as the source filed them. No stated cut-off is given here; in the data, active means growth inhibition above about 70%; inactive means the rest.
# Experiments:
# [1] = NCI Yeast Anticancer Drug Screen. Data for the rad50 strain (AID 155);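 further: 0% = growth of vehicle-only cultures of the same strain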; settings: S. cerevisiae rad50 strain growth inhibition; at 50.0 µM; hits give high values
# Procedure, shortened: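 Growth of the mutant yeast was measured after compound exposure and referenced to vehicle-treated cultures.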
# [2] = NCI Yeast Anticancer Drug Screen. Data for the mec2-1 strain (AID 157); settings: S. cerevisiae mec2-1 strain, at 50.0 µM, hits give high values
# Procedure, shortened: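 Readout is yeast growth inhibition, normalised to vehicle-treated controls, in the mec2-1 strain exposed to compound.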
# [3] = NCI Yeast Anticancer Drug Screen. Data for the sgs1 mgt1 strain (AID 161);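 further: 0% = growth of cultures given vehicle only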; settings: S. cerevisiae sgs1 mgt1 strain, at 50.0 µM, hits give high values
# Procedure, shortened: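 Growth of a repair-deficient yeast mutant was monitored after compound treatment and expressed as inhibition relative to vehicle-treated cultures.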
# [4] = NCI Yeast Anticancer Drug Screen. Data for the cln2 rad14 strain (AID 165);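 further: 0% = growth equal to vehicle treated cultures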; settings: S. cerevisiae cln2 rad14 strain, at 50.0 µM, hits give high values
# Procedure, shortened: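 Relative to vehicle controls, growth inhibition of compound-treated cln2 rad14 yeast was recorded.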
# [5] = NCI Yeast Anticancer Drug Screen. Data for the bub3 strain (AID 167); settings: S. cerevisiae bub3 mutant strain, at 50.0 µM, hits give high values
# Procedure, shortened: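 Whole-cell yeast assay. The mutant strain was incubated with compounds, and growth inhibition was determined by comparison with vehicle-treated cells.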
# [6] = NCI Yeast Anticancer Drug Screen. Data for the mlh1 rad18 strain (AID 175); settings: S. cerevisiae mlh1 rad18 strain growth inhibition; at 50.0 µM; hits give high values
# Procedure, shortened: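 Test agents were incubated with a yeast strain of defined genotype (DNA damage repair defect). Inhibition of growth was derived by comparison with vehicle-exposed cultures.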
Structure (SMILES),growth inhibition [1],growth inhibition [2],growth inhibition [3],growth inhibition [4],growth inhibition [5],growth inhibition [6]
CC(C)=NNc1snnc1C(N)=O,13.2%,26.9%,13.3%,-2%,-13.2%,28.4%
c1ccc([P+](CCNCCNCC[P+](c2ccccc2)(c2ccccc2)c2ccccc2)(c2ccccc2)c2ccccc2)cc1,6.3%,9.25%,-13.8%,5.65%,-5.2%,-0.6%
CCO/C(O)=c1/s/c(=C(\C#N)c2nc3ccccc3[nH]2)n(-c2ccccc2)c1=N,11.6%,3.4%,2.3%,-37.9%,-20.4%,-26.8%
COc1ccc(-c2cc(-c3ccccc3)n[nH]2)cc1,24%,27.7%,43.8%,-13.9%,47.9%,33.4%
CSc1c2c([nH]c(=O)c1C#N)-c1ccccc1CC2,-6.5%,-1.4%,4.85%,15.1%,-3.65%,3.95%
O=NN(CCCl)C(=O)NC1CCC(O)CC1 (configuration not stated),-16.9%,-10.8%,-24%,13.2%,-4.2%,-4.2%
COc1ccc2c(c1)c(CC(=O)O)c(Br)n2Cc1ccccc1,27.9%,33.4%,12%,21.4%,20.1%,77.7% (active)
Nc1nnc(-c2ccc(Br)cc2)o1,3.05%,-16.9%,-14.2%,-5%,-25.9%,5%
CNC(=S)NC(=S)N(C)C,-1.15%,-29.9%,35.2%,-25.8%,-35.2%,35.9%
COC1OCC(NC(=O)CNC(=O)CCCCCCCCCCCCC(C)C)C(O)C1O (configuration not stated),16.2%,5.55%,8.75%,32.5%,-8.1%,18.6%
Cc1ccc(C(=O)c2ccccc2)cc1C[N+](C)(C)C,20.3%,3.35%,10.3%,12%,-5.3%,4.9%
Cc1ccc(CNC(=O)Nc2cccc(Cl)c2)cc1C,6.05%,15.5%,7.05%,1.3%,16.8%,5.35%
COC(=O)c1sc(N2CCCC2)nc1N,-4.95%,9.95%,6.4%,-1.3%,11.4%,-1.85%
Nc1ccc2ccccc2c1S(=O)(=O)O,16.1%,-6.4%,15%,4.65%,-2.4%,-27%
O=C1CC2CCCCC2=C1O (configuration not stated),18.4%,-11.2%,14.1%,17.9%,-3.1%,13.8%
CC(C)N(C(=O)c1cccc2ccccc12)C(C)C,16.4%,6.95%,8.35%,4.55%,8%,32.2%
COc1ccc(N(Cc2ccc(C)o2)C(=S)Nc2ccccc2)cc1,-3.6%,-5.4%,9.7%,8.9%,36%,7.05%
COc1ccc(-c2cc3c(c4cc(OC)ccc24)C(=O)OC3=O)cc1,-29.1%,-5.1%,20.6%,1%,4.4%,-15.1%
Cc1ccc(S(=O)(=O)N/N=C/c2ccsc2)cc1,20.6%,13.3%,27.9%,18.8%,23%,33%
COC(=O)C1CCC(=O)N1Cc1csc(-c2ccccc2)n1 (configuration not stated),-12.1%,-6.95%,-6.8%,-24.7%,-14.8%,-11.8%
NCC(O)C(F)(F)F (configuration not stated),-5.2%,-7.9%,-27.3%,-15.1%,1.75%,-14.5%

Structure (SMILES),growth inhibition [1],growth inhibition [2],growth inhibition [3],growth inhibition [4],growth inhibition [5],growth inhibition [6]
COC(=O)c1ccc(Cl)nc1,0.85%,-8.6%,-9.7%,-6.75%,-11.1%,-10.3%
c1ccc(-c2cnc(C3CCCCC3)o2)cc1,28%,-14.1%,14.8%,10.2%,17.1%,5.55%
c1ccc(CCCCCCc2ccccc2)cc1,-33.9%,-22%,-8.5%,-6.55%,-14.6%,1.3%
Cc1ccccc1C(=O)NNC(=O)c1ccc2ccccc2c1,7.3%,-9.1%,-3.9%,9.35%,-13.2%,-9.45%
CCC(O)(c1ccc(O)cc1)C(O)(CC)c1ccc(O)cc1 (configuration not stated),1.4%,-12.8%,-0.2%,5.55%,17.4%,-14.4%
CCOC(=O)CC/C(C)=N/NC(=O)c1ccc[n+](C)c1,-11.8%,-3.65%,-1.95%,-29%,-3.05%,2.65%
CC1(C)C(CBr)=[N+]([O-])C(C)(C)N1O,4.8%,-0.6%,-15.2%,13.6%,-12.9%,21.6%
O=c1cc[nH]c2ccc(Cl)cc12,-10.2%,5.3%,-4.4%,-33.4%,-7.1%,-1.45%
C/C=C(\C)C(=O)N1c2ccccc2CC1c1c(C)[nH]c2ccccc12 (configuration not stated),29.1%,3.65%,21.2%,19.9%,23.8%,11.1%
CCOc1ccc(NC(=O)C(=O)CC(=O)C2=C(C)Nc3ccccc3S2)cc1,27.6%,14.8%,12.5%,-2.25%,-1%,28.5%
CCOC(=O)C1=CC(C)(C(=O)OCC)Nc2c(nc(SC)n(C)c2=O)N1 (configuration not stated),-19.4%,-21.2%,-16.3%,16.8%,-1.55%,14.2%
CCN(/C=C/C=C(C#N)C#N)CC,6.05%,-5.3%,-9.05%,-15.8%,6.35%,-12.7%
CCOC(=O)C(Br)(C(=O)OCC)C(C)C,3.75%,-0.8%,-16.8%,-16%,10.8%,9.1%
COc1ccc(-c2coc3c4c(c5c(c3c2=O)OC(C)(C)CC5)OC(C)(C)C=C4)cc1OC,11.3%,10.8%,15.7%,38%,18.1%,39.5%
Cc1cn(C2OC3COC2C3O)c(=O)[nH]c1=O (configuration not stated),-20.8%,0.55%,10.7%,27.2%,-6%,-4.75%
Nc1nc2cc(Cl)c(O)cc2o1,-3.25%,-11.6%,-3.5%,-6.7%,-3.55%,-7.9%
Cc1cc(Cl)ccc1C(=O)O,-0.9%,9.7%,13.3%,1.35%,-12.8%,20.2%
CCNC(=O)OCc1cc(Cl)cc(Cl)c1OC(=O)NCC,99.5% (active),99.2% (active),99.7% (active),96.8% (active),98.5% (active),99.5% (active)
NCCNC(=O)CCC(CN(CC(=O)O)CC(=O)O)N(CC(=O)O)CC(=O)O (configuration not stated),42.8%,69.7%,44%,57%,39%,42.7%
Cc1cn(C2CC(N(C)C)C(CO)O2)c(=O)[nH]c1=O (configuration not stated),-28.2%,-25.8%,-18.4%,12.3%,-28.3%,-34.8%
NC(=O)Nc1ccc(Cc2ccc(NC(N)=O)cc2)cc1,-15.4%,-26.8%,10.7%,10.8%,12.9%,12.3%
